Source: PubChem BioAssay (EPA / NIEHS)
Activity calls are given as the source filed them. Rule for the calls: active = hit-call score of the fitted dose curve at least 0.9, where 1 is the maximum; inactive = score below 0.9.

Assay: APR_HepG2_MitoticArrest_1hr: Apredica 1-hour HepG2 Assay for Mitotic Arrest (AID 2282672)
Settings: high-content imaging, actives raise or lower the signal
Protocol: APR_HepG2_1hr is a cell-based, multiplexed-readout assay that uses HepG2, a human liver cell line, with measurements taken at 1 hour after chemical dosing in a 384-well plate.APR_HepG2_MitoticArrest_1hr is one of 10 assay component(s) measured or calculated from the APR_HepG2_1hr assay. It is designed to make measurements of cell phenotype, a form of morphology reporter, as detected with fluorescence intensity signals by HCS Fluorescent Imaging technology.Data from the assay component APR_HepG2_MitoticArrest_1hr was analyzed into 1 assay endpoint. This assay endpoint, APR_HepG2_MitoticArrest_1hr, was analyzed with bidirectional fitting relative to DMSO as the negative control and baseline of activity. Using a type of morphology reporter, measures of protein for gain or loss-of-signal activity can be used to understand the signaling at the pathway-level as they relate to the gene . Furthermore, this assay endpoint can be referred to as a primary readout, because this assay has produced multiple assay endpoints where this one serves a signaling function. To generalize the intended target to other relatable targets, this assay endpoint is annotated to the cell cycle intended target family, where the subfamily is arrest.
Cells were treated with dimethyl sulfoxide (DMSO) as a solvent control at a final concentration of 0.5% v/v or with compounds in DMSO with a resulting final DMSO concentration of 0.5% v/v. Compound treatment was done at concentrations of 0.39, 0.78, 1.56, 3.12, 6.24, 12.5, 25, 50, 100, and 200 uM in duplicate on each plate. Cells were treated with compounds for 1, 24, or 72 hr. Carbonyl […] m-chloro-phenylhydrazone (CCCP) and taxol were used as positive controls for mitochondrial function and cytoskeletal stability, respectively; DMSO served as the negative control for this experiment. Cells were fixed by the direct addition of 50 uL formaldehyde in Hank's Balanced Salt Solution (HBSS) to a final concentration of 3.7%. After incubation in the fixation medium for 30 min at room temperature (293-298 K), cells were rinsed twice with HBSS and treated with cell permeabilization buffer (16 uL of 0.5% Triton X-100) for 10 min at room temperature (293-298 K) before labeling. For mitochondrial membrane potential and mitochondrial measurements, pre-fixed cells were incubated with 50 uL of MitoTracker Red CMXRos (Invitrogen) at a concentration of 250 nM for 30 min before fixation. In the remaining cases, post-fixed cells were labeled by incubation with a multiplexed mixture of primary antibodies in HBSS for 60 min at room temperature (293-298 K) to detect immunoreactivity of c-Jun (1:500), phospho-histone H3 (1:100), phospho-histone H2A.x (1:200), p53 (1:400), alpha-tubulin (1:200) and Hoechst 33342 (2 ug/mL). Cells were labeled for multiplexed imaging on two separate plates: a) Hoechst 33342, MitoTracker Red, phospho-histone H3, and alpha-tubulin, and b) Hoechst 33342, phospho-histone H2A.x, and c-Jun. A final rinse with HBSS (50 uL) was performed before analysis. The primary and secondary antibodies for the proteins were phospho-histone H3 (rabbit anti-phospho-histone H3 and FITC-donkey anti-rabbit IgG), phospho-histone H2A.x (mouse anti-phospho-histone H2A.x and FITC-donkey anti-mouse IgG), c-Jun (rabbit anti-phospho-c-Jun and Cy3-donkey anti-rabbit IgG), p53 (sheep anti-p53 and Cy5-donkey anti-sheep IgG), alpha-tubulin (mouse anti-alpha-tubulin and Cy5-donkey anti-mouse IgG). These antibodies are available as the CellCiphr HepG2 assay kit (Millipore).Digital images of each well were captured using a Cellomics ArrayScan VTI (Thermo Scientific Cellomics) (0.8 NA objective, 0.63x optical coupler, and XF-93 filter set) at 20x magnification. The images were acquired using the autofocus feature of the ArrayScan instrument, which entails the following steps. First, the camera focuses on channel 1 (Hoechst 33342), where nuclei are identified. Second, a Z offset of 1 um is used for capturing mitochondria (MitoTracker Red). […]

| SMILES | outcome |
| --- | --- |
| CCCCC(CC)CN1C(=O)C2C3C=CC(C3)C2C1=O (stereo not given) | inactive |
| CCN(CC)C(=O)c1cccc(C)c1 | inactive |
| CCCN(CCC)c1c([N+](=O)[O-])cc(C(F)(F)F)c(N)c1[N+](=O)[O-] | inactive |
| COC(=O)CSc1cc(N=c2sc(=O)n3n2CCCC3)c(F)cc1Cl | inactive |
| CCNc1nc(N)nc(Cl)n1 | inactive |
| C#CCOC(=O)[C@@H](C)Oc1ccc(Oc2ncc(Cl)cc2F)cc1 | inactive |
| CCCN(CCC)C(=O)SCC | inactive |
| COC(=O)c1ccc(CNS(C)(=O)=O)cc1S(=O)(=O)NC(=O)Nc1nc(OC)cc(OC)n1 | inactive |
| CCCCCOC(=O)COc1cc(N2C(=O)C3=C(CCCC3)C2=O)c(F)cc1Cl | inactive |
| COC(=O)c1ccc(I)cc1S(=O)(=O)NC(=O)Nc1nc(C)nc(OC)n1 | inactive |
| CCOC(=O)C(C)Oc1ccc(Oc2nc3ccc(Cl)cc3o2)cc1 (stereo not given) | inactive |
| COc1c(Cl)ccc(Cl)c1C(=O)O | inactive |
| CC(C)(c1ccc(O)cc1)c1ccc(O)cc1 | inactive |
| CCCCOC(=O)C(C)Oc1ccc(Oc2ccc(C(F)(F)F)cn2)cc1 (stereo not given) | inactive |
| CCN(Cc1c(F)cccc1Cl)c1c([N+](=O)[O-])cc(C(F)(F)F)cc1[N+](=O)[O-] | inactive |
| N#CSCSc1nc2ccccc2s1 | inactive |
| COC(=O)c1ccccc1S(=O)(=O)NC(=O)Nc1nc(OC(F)F)cc(OC(F)F)n1 | inactive |
| CCC(O)=C1C(=O)CC(C(=O)O)CC1=O (stereo not given) | inactive |
| C=CCOC(Cn1ccnc1)c1ccc(Cl)cc1Cl (stereo not given) | inactive |
| c1ccc2[nH]c(-c3cscn3)nc2c1 | inactive |

| SMILES | outcome |
| --- | --- |
| c1ccc(Nc2ccccc2)cc1 | inactive |
| CCCCOCCOCCOCc1cc2c(cc1CCC)OCO2 | inactive |
| CCSC(=O)N(CC(C)C)CC(C)C | inactive |
| CCCOC(=O)NCCCN(C)C | inactive |
| CCC(C)OC(=O)N1CCCCC1CCO (stereo not given) | inactive |
| COCCO | inactive |
| CCCCCCC(C)OC(=O)COc1nc(F)c(Cl)c(N)c1Cl (stereo not given) | inactive |
| CCOC(=O)C(C)Oc1ccc(Oc2cnc3cc(Cl)ccc3n2)cc1 (stereo not given) | inactive |
| CSC(=O)c1cccc2nnsc12 | inactive |
| COC(=O)c1cccc(C)c1S(=O)(=O)NC(=O)Nc1nc(OCC(F)(F)F)nc(N(C)C)n1 | inactive |
| COC(=O)c1c(Cl)nn(C)c1S(=O)(=O)NC(=O)Nc1nc(OC)cc(OC)n1 | inactive |
| S=C([S-])NCCNC(=S)[S-].[Mn+2] | inactive |
| CCOC(=O)[C@H](C)Oc1ccc(Oc2nc3ccc(Cl)cc3o2)cc1 | inactive |
| Oc1ccc(C(c2ccc(O)cc2)C(Cl)(Cl)Cl)cc1 | inactive |
| COc1nc(C)nc(NC(=O)NS(=O)(=O)c2ccccc2OCCCl)n1 | inactive |
| CCCCOC(=O)[C@@H](C)Oc1ccc(Oc2ccc(C(F)(F)F)cn2)cc1 | inactive |
| CC(C)(C)[C@@H](O)[C@@H](Cc1ccc(Cl)cc1)n1cncn1 | inactive |
| O=C(O)C1(C(=O)Nc2ccc(Cl)cc2Cl)CC1 | inactive |
| Cc1nn(C)c(Oc2ccccc2)c1C=NOCc1ccc(C(=O)OC(C)(C)C)cc1 | inactive |
| CCOC(=O)COc1cc(-n2ncc(C(F)(F)F)c(C)c2=O)c(F)cc1Cl | inactive |
